Results on 28 compounds are retold here after PubChem BioAssay (Tox21).

Several values for one entry are separate records, joined by “and”; a condition that tells them apart may be missing. Equal values may be shown once. Results filed as inconclusive are left out. The source holds several records for some structures; these can differ, active in one and inactive in another. Activity calls are given as the source filed them. Unless noted, calls follow the shape of the dose curve; as a rule, active = well fitted curve in the direction sought with a large enough effect in the repeat runs; inconclusive = weak or mixed curves; inactive = no such curve, though single readings can be large; an effect the other way counts as inactive or inconclusive.

The nature of experiment [1]: qHTS assay to identify small molecule antagonists of the glucocorticoid receptor (GR) signaling pathway - cell viability counter screen (AID 720693). Also: nearly all actives have a fitted effect of over 55% in size. Also: potency is read from the fitted curve at half-maximal effect. Background: Quantitative high-throughput screening tests each substance at several concentrations.
Experiment [2] can be described thus: qHTS assay for identifying genotoxic compounds that show differential cytotoxicity against isogenic chicken DT40 cell lines with known DNA damage response pathways - wild type cell line (AID 743012). Also: nearly all actives have a fitted effect of over 60% in size. Also: potency is read from the fitted curve at half-maximal effect. An outline of the steps: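 Wild type DT40, 300 cells/well, ~0.5 h settle at 37 C/5% CO2; compounds in DMSO added by pintool; 40 h at 37 C/5% CO2; CellTiter-Glo, 30 min RT; luminescence.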

Experiment [3] is described as follows: qHTS assay to identify small molecule antagonists of the androgen receptor (AR) signaling pathway using the MDA cell line - cell viability counter screen (AID 743041; also: nearly all actives have a fitted effect of over 45% in size; also: potency is read from the fitted curve at half-maximal effect). An outline of the steps: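 Cells were plated at 3,000 per well and left 5 h. Compounds in DMSO were then pinned in, followed by R1881. After 16 h at 37C, CellTiter-Fluor fluorescence gave viability.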

Experiment [4] can be described thus: qHTS assay for identifying genotoxic compounds that show differential cytotoxicity against isogenic chicken DT40 cell lines with known DNA damage response pathways - Rev3 mutant cell line (AID 743014). Also: nearly all actives have a fitted effect of over 55% in size. Also: potency is read from the fitted curve at half-maximal effect.
Experiment [5] in a line: qHTS assay for identifying genotoxic compounds that show differential cytotoxicity against isogenic chicken DT40 cell lines with known DNA damage response pathways - Rad54/Ku70 mutant cell line (AID 743015). Also: nearly all actives have a fitted effect of over 60% in size. Also: potency is read from the fitted curve at half-maximal effect.
Experiment [6] can be described thus: qHTS assay to identify small molecule antagonists of the androgen receptor (AR) signaling pathway - cell viability counter screen (AID 743033; also: nearly all actives have a fitted effect of over 45% in size; also: potency is read from the fitted curve at half-maximal effect).
Experiment [7] deals with Androgen receptor (Homo sapiens) (UniProt P10275). The experiment can be described thus: qHTS assay to identify small molecule antagonists of the androgen receptor (AR) signaling pathway using the MDA cell line (AID 743042; also: nearly all actives have a fitted effect of over 55% in size; also: potency is read from the fitted curve at half-maximal effect). In short, it runs like this:
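Antagonist mode: compounds plus R1881 agonist added to MDA-kb2 AR-luc cells, incubated 16 h at 37C. Luciferase reporter luminescence quantified, with multiplexed CellTiter-Fluor readout for cell viability.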

For experiment [8] the target is unchanged. The experiment in a line: qHTS assay to identify small molecule antagonists of the androgen receptor (AR) signaling pathway (AID 743035; active = well fitted inhibition curve with a large enough effect in the signal ratio in the repeat runs, not every such curve was filed as active; the % refers to the signal ratio; also: potency is read from the fitted curve at half-maximal effect). In short, it runs like this:
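Fluorescence from a beta-lactamase FRET substrate (LiveBLAzer B/G, 2 h, room temperature) measured inhibition of R1881-stimulated signaling in GeneBLAzer AR-UAS-bla HEK293 cells exposed to compound for 16 h at 37C.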

Experiment [9] has the same target. The experiment can be described thus: qHTS assay to identify small molecule agonists of the androgen receptor (AR) signaling pathway using the MDA cell line (AID 743040; also: nearly all actives have a fitted effect of over 20% in size). In short, it runs like this: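 Cells plated, 5 h at 37C/0% CO2; compound or DMSO pinned; 16 h at 37C; ONE-Glo added; luminescence measured after 30 min at room temperature. Reporter line: MDA-kb2 with MMTV-luciferase responsive to AR and GR.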

Experiment [10] shares this target. The experiment in a line: qHTS assay to identify small molecule agonists of the androgen receptor (AR) signaling pathway (AID 743036; active = well fitted activation curve with a large enough effect in the signal ratio in the repeat runs, with a control signal flat, not every such curve was filed as active; the % refers to the signal ratio). An outline of the steps: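 Following a 4 h settling period, AR-UAS-bla HEK293 cells were dosed with compounds for 16 h at 37C. A 2 h room-temperature incubation with LiveBLAzer B/G FRET substrate preceded the fluorescence measurement.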

Chain of Androgen receptor (Homo sapiens) (P10275 whole entry, looked up): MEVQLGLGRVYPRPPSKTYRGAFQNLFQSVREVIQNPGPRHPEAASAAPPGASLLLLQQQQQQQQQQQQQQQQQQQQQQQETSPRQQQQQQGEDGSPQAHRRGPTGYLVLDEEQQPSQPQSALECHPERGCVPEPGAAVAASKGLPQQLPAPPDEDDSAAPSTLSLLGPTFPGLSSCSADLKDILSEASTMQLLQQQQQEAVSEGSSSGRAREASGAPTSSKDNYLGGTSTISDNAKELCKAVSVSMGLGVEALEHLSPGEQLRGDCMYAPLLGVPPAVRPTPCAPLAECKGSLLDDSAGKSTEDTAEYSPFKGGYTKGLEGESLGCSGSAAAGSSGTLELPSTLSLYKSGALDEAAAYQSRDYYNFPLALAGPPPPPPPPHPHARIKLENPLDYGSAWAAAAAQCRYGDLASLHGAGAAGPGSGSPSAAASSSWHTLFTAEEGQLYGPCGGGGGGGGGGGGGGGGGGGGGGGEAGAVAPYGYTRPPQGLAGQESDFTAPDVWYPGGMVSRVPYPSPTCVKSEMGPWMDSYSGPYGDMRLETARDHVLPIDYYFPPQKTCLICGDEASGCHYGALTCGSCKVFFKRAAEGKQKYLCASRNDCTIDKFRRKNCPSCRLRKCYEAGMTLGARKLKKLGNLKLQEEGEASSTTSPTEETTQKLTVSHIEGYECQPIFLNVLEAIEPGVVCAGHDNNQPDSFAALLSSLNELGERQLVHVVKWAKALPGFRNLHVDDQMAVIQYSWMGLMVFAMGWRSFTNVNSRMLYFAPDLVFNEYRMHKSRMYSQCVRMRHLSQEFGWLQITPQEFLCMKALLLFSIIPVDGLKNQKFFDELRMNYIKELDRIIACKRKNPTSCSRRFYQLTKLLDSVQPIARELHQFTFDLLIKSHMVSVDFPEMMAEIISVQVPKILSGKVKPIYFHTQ

Turning to `CCCCCCNC(=O)n1cc(F)c(=O)[nH]c1=O`, the Potency result in [1] and in [3] was “inactive” each time. Besides, the Potency in [2] was 8.41 µM (active).
`OC[C@H]1O[C@@H](n2cnc3c(=S)nc[nH]c32)[C@H](O)[C@@H]1O`: the Potency entry in experiment [1] and in [3] was “inactive” each time. In addition, in experiment [2], the Potency was 13.3 µM (active).
Take `CC[N+](CC)(CCNC(=O)C(=O)NCC[N+](CC)(CC)Cc1ccccc1Cl)Cc1ccccc1Cl`: the Potency entry in [1], in [2] and in experiment [3] was “inactive” in each case.
`O=Cc1c2ccccc2c(Cl)c2ccccc12`: the Potency result in experiment [1], in experiment [4], in [5], in [6] and in experiment [3] was “inactive” each time.
For the compound `C=C/C(C)=C/C/C=C(\C)CCC=C(C)C`, the Potency result in experiment [1], in experiment [6] and in experiment [3] was “inactive” throughout. For the same compound, the Potency in experiment [5] was 48.6 µM (active).
Consider `Clc1cc(Cl)nc(Cl)n1`, for which the Potency result in experiment [1], in experiment [4], in [5], in experiment [6] and in experiment [3] was “inactive” each time.
As to `O=c1cc(-c2ccccc2)oc2ccc3ccccc3c12`, the Potency was 54.9 µM (active) in experiment [1], 15.4 µM (active) in experiment [4] and 21.9 µM (active) in experiment [6]. In addition, the Potency entry in [3] and in [7] was “inactive” throughout.
Consider `Cc1ccc(C(C)(C)O)cc1`, for which the Potency entry in [1], in experiment [4], in experiment [5], in experiment [6] and in experiment [3] was “inactive” in each case.
With `CC(C)(O)c1ccc(CNC(=O)c2cccnc2Oc2ccc3nonc3c2)cc1`, the Potency entry in experiment [1] and in [3] was “inactive” throughout. For the same compound, the Potency in experiment [2] is 61.1 µM (active).
For `CCOc1cccc(-n2cc(C(=O)N3CCN(c4cc(C(=O)O)c5ccccc5c4)CC3)nc2-c2ccc(C)cc2)c1`, the Potency entry in [1], in experiment [6] and in [8] was “inactive” each time. Moreover, the compound was classed as inactive in experiment [9].
Regarding `O=C1c2ccccc2C(=O)C1c1nc2ccccc2c(Br)c1O`, the Potency entry in [1], in experiment [4], in experiment [5], in experiment [6] and in [3] was “inactive” each time.
For `CN1C(=O)c2ccccc2C1=O`, the Potency entry in [1] and in experiment [3] was “inactive” in each case. The values for the Potency in experiment [4] and in experiment [5] were 68.6 µM (active) and 61.1 µM (active), respectively.
Take `N#[N+]c1ccc2c(S(=O)(=O)[O-])cccc2c1O`: the Potency entry in experiment [1], in experiment [4], in experiment [5], in experiment [6] and in experiment [3] was “inactive” in each case.
On to `CCC1CO1` (stereo unspecified), for which the Potency result in experiment [1], in experiment [2], in experiment [6] and in experiment [3] was “inactive” each time.
For `Brc1cc(Br)c(Oc2cc(Br)c(Br)cc2Br)cc1Br`, the Potency result in experiment [1], in [2] and in [3] was “inactive” throughout.
Turning to `C(=C\c1ccccc1)/c1ccccc1`, the Potency entry in experiment [1], in experiment [4], in [6] and in [3] was “inactive” in each case.
In the case of `c1ccc2sc(SN(C3CCCCC3)C3CCCCC3)nc2c1`, the Potency entry in experiment [1], in experiment [2], in [6] and in experiment [3] was “inactive” in each case.
As to `O=C1c2ccccc2C(=O)C1(O)O`, the results for the Potency in [4] and in experiment [5] were 24.5 µM (active) and 27.4 µM (active), respectively. Also, the Potency entry in experiment [3] is “inactive”.
On to `CCOC(=O)c1ccccc1C(=C1C=C(Br)C(=O)C(Br)=C1)c1cc(Br)c(O)c(Br)c1`, for which the Potency entry in experiment [2] and in [6] was “inactive” each time.
Consider `CCCCCC[C@@H](O)C/C=C\CCCCCCCC(=O)O`, for which the Potency entry was “inactive and 29.8 µM (active)” in experiment [2]; “inactive and 23.7 µM (active) and 48.6 µM (active)” in [5]. The Potency result in experiment [4], in experiment [6] and in experiment [3] was “inactive” in each case.
For the compound `CC1(CN2CCC(n3c(=O)[nH]c4ccccc43)CC2)OCc2ccccc2-n2cccc21` (stereo unspecified), the Potency was 21.1 µM (active) in experiment [2], 29.8 µM (active) in experiment [4] and 21.1 µM (active) in experiment [5]. For the same compound, the Potency result in experiment [6] was “inactive”.
On to `C1C[C@@H]2[C@H]3CC[C@H](C3)[C@@H]2C1`, for which the Potency result in [6] and in [3] was “inactive” each time.
Take `c1cc(N(CC2CO2)CC2CO2)ccc1Cc1ccc(N(CC2CO2)CC2CO2)cc1` (stereo unspecified): the Potency is 3.44 µM (active) in experiment [2]; 0.0611 µM (active) in experiment [4]; 1.93 µM (active) in [5]; 54.9 µM (active) in experiment [6]; 27.3 µM (active) in experiment [7]. Besides, the compound was called inactive in experiment [9]. Besides, in [3], the Potency entry was “inactive”.
Regarding `C[C@@H]1CC(=O)NN=C1c1ccc(NN=C(C#N)C#N)cc1`, the Potency in experiment [2] was 18.8 µM (active); in experiment [4], 18.8 µM (active); in experiment [5], 21.1 µM (active); in [3], 29.8 µM (active). For the same compound, the call in [9] was inactive.
As for `CC1=Nc2ccc3ccccc3c2C1(C)C`, the Potency result in experiment [1] and in experiment [7] was “inactive” each time. Moreover, the call in experiment [10] and in [9] was inactive.
With `C/C=C/C=C/C=O`, the Potency in [4] was 54.1 µM (active). For the same compound, the Potency entry in [6], in experiment [3] and in [7] was “inactive” throughout. The outcome in [9] was inactive.
For the compound `O=C=Nc1cccc(C(F)(F)F)c1`, the Potency entry in [1], in [3] and in experiment [7] was “inactive” throughout. The Potency in [8] is 48.6 µM (active). Further, the outcome in [10] and in experiment [9] was inactive.
Consider `CCCCCCCCCCCCCCN(CCO)CCO`, for which the Potency is 2.43 µM (active) in experiment [2], 1.09 µM (active) in experiment [4] and 43.6 µM (active) in experiment [6]. Besides, in [3], the Potency result was “inactive”.
